Most compounds without a hit are left out; they make up all but 10% or so of the library.
JMJD2A Tudor inh: JMJD2A Tudor domain (human) inhibition; O75164; AlphaScreen JMJD2A-Tudor / H3K4me3 peptide binding; Potency, µM (highest dose often 114 µM), for the others: top-dose activity change, negative = inhibition, most hits filed as inhibitors; hit rate 4.4% among 390,000; AID 504339; further: on the % scale 0 is the no-effect control and ±100 the full control effect; nearly all actives have a fitted effect of over 50% in size
G9a inh: G9a (human) methyltransferase inhibition | Q96KQ7 | G9a H3K9 monomethylation, AlphaScreen, 2 h | Potency, µM (doses to about 102 µM), inactives show at the highest dose activity, negative = inhibition, hits mostly inhibitors | hit rate 8.8% among 350,000; further: on the % scale 0 is the no-effect control and ±100 the full control effect; nearly all actives have a fitted effect of over 75% in size
Target sequence (Q96KQ7 913-1193 limits assumed): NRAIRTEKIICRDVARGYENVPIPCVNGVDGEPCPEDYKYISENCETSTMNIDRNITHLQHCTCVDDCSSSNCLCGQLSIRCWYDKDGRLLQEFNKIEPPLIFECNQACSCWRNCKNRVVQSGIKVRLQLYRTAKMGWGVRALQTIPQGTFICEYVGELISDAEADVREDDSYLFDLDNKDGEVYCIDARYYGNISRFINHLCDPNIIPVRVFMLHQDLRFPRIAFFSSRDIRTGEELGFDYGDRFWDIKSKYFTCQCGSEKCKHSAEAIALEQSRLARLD
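Quantitative HTS format: methyltransferase activity on a biotin-tagged H3K9 peptide is measured by AlphaScreen, using a rabbit anti-monomethyl-H3K9 antibody with streptavidin donor and anti-IgG acceptor beads. Final levels are 20 nM enzyme, 500 nM peptide, 20 uM SAM; 2 h RT.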
BAZ2B inh: blocks human BAZ2B. Q9UIF8. AlphaScreen BAZ2B-H3K14Ac peptide displacement. Potency, µM (highest dose often 114 µM), for inactives: top-dose activity change, negative = inhibition, actives largely listed as inhibitors. hit rate 4.4% among 360,000; further: on the % scale 0 is the no-effect control and ±100 the full control effect; nearly all actives have a fitted effect of over 60% in size
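BAZ2B (50 nM) with biotin-H3(5-23)K14Ac peptide (50 nM) in PBS pH 7.4, 0.01% Tween-20, preformed 30 min, then compound 30 min at room temperature; top concentration 110uM. AlphaScreen streptavidin donor/nickel chelate acceptor beads (10 ug/mL final), 20 min dark, signal read.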
HP1b chromo inh: blocks HP1-beta chromodomain binding to methylated histone tails. P83916. AlphaScreen HP1-beta / biotin-H3K9me3 peptide binding. Potency, µM (doses to about 114 µM), for the others: at the highest dose activity change, negative = inhibition, most hits filed as inhibitors. hit rate 0.56% among 390,000. AID 540317; further: nearly all actives have a fitted effect of over 70% in size
Target sequence (P83916 whole entry, looked up): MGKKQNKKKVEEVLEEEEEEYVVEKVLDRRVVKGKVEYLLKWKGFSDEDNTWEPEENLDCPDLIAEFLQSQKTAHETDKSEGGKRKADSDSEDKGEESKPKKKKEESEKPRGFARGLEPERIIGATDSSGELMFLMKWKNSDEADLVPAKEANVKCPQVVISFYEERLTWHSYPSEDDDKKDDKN
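Compound inhibition of the preformed complex between 50 nM HP1-beta and 50 nM biotinylated H3K9me3 peptide was read by AlphaScreen. Buffer was PBS pH 7.4 with 0.01% Tween-20. Incubations ran 30 min at room temperature, with 10 ug/mL donor/acceptor beads.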
GLS inhibitor: inhibitors of human glutaminase (GLS). AID 624170. O94925. GLS enzymatic activity, qHTS titration. hit rate 0.21% among 410,000. Potency, µM (highest dose often 45.5 µM), for inactives: top-dose activity change, negative = inhibition, hits mostly inhibitors; further: on the % scale 0 is the no-effect control and ±100 the full control effect
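Human kidney-isoform GLS in 45 mM KH2PO4 pH 8.2, 0.02% Tween-20, with compound, started with 1mM L-Glutamine (added stock). Glutamate oxidase/HRP/Amplex red coupled fluorescence read at start and after 30 min at RT.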
* marks the source's active call; other numbers are inactive results; ? = inconclusive; · = no result shown; ! = a repeat was not active; [ ] = another dose, or the depositor's remark. The call rests on the fitted dose curve; in most records, active means well fitted curve in the direction sought with a large enough effect; inconclusive means small, poorly fitted or top-dose-only effect, or another doubt; inactive means no such curve, though single readings can be large; an effect the other way counts as inactive or inconclusive. Potency means the concentration at half of the fitted maximal effect.

SMILES	JMJD2A Tudor inh	G9a inh	BAZ2B inh	HP1b chromo inh	GLS inhibitor
COc1ccc(Cc2nnc(SCC(=O)N3CCCCC3)o2)cc1	-19%	71µM*	-21%	-39%	-2%
COC(=O)C1=CCCCC(O)=C1C(=O)OC	·	·	·	·	-2%
CCO/C=C1/C(=O)N(c2ccccc2OC)C(=O)c2ccccc21	?	28µM*	-16%	18%	2%
COCCCNC(=O)c1c(NC(=O)Cc2coc3cc(C)ccc23)sc2c1CCCC2	-8%	-6%[59 µM]	-3%	46%	14%
CSc1ncccc1C(=O)Nc1nc2ccc(Oc3ccccc3)cc2s1	-4%	-8%[59 µM]	-6%	65%	0%
CC(=O)O[C@H]1[C@H](O)[C@H](Oc2c(O)c(C)c3c4c2[C@@H](C)CC[C@@H]4[C@@H](C)C[C@H]3C=C(C)C)O[C@@H](C)[C@H]1O	32µM*	·	·	-21%	-3%
COc1ccc(Oc2ncc3ncc(=O)n(Cc4ccc(F)cc4)c3n2)cc1	·	-5%[12.7 µM]	·	·	·
CC(C)c1ccc(CC(=O)N2CCC2(C)C(=O)NS(=O)(=O)c2cccc(C#N)c2)cc1 (stereo not drawn)	·	·	·	·	2%
COc1ccc([N+](=O)[O-])cc1NCc1ccccc1C	32µM*	?	-1%	75%	26%
Fc1cccc(Cl)c1/C=C/c1cnc2ccccc2n1	20%	50µM*	5%	28%	-9%
Cc1nc2cnc(N3CCN(C)CC3)nc2n(C)c1=O	·	9%[0.501 µM]	·	·	·
O=C(NCc1ccccn1)C(=O)Nc1ccccc1	-18%	-3%	1%	32%	-3%
O=C(CSc1nnnn1C1CCCCC1)N1CCc2ccccc21	-6%	-1%[12.7 µM]	7%	24%	-4%
CCCC(CCC(=O)Nc1cc([N+](=O)[O-])ccc1O)C(=O)O (stereo not drawn)	-6%	?	56µM*	-4%	0%
CCc1cccc(NC(=O)Cn2c(=O)c3cccn3c3ccccc32)c1	-7%	·	-4%	37%	3%
Nc1nc(SCC(=O)c2ccc(Oc3ccccc3)cc2)n[nH]1	35µM*	?	-1%	?	16%
COC(=O)CN1C(=S)N(c2ccc(OC)cc2)C(=O)/C1=C/c1ccc(N2CCOCC2)cc1	?	32µM*	28µM*	?	6%
Cc1ccc(-n2c(-c3ccncc3)n[nH]c2=S)c(C)c1	18µM*	·	-14%	32%	-3%
COc1ccc(Cl)cc1NC(=O)NCCc1c(C)nn(C)c1C	14%	-2%[12.7 µM]	-2%	31%	-4%
COCCCNC(=O)Cn1c(=O)n(-c2ccc(C)cc2)c(=O)c2c1c1cc(C)ccc1n2C	-13%	4%[59 µM]	-2%	6%	0%
CCN1C(C(=O)c2ccccc2)=C(OC(=O)COc2ccc(C)cc2)c2ccccc2S1(=O)=O	50µM*	16µM*	?	-3%	1%
COC(=O)c1ccc(C2c3[nH]c4ccccc4c3C[C@H]3C(=O)N(C)CC(=O)N23)cc1 (stereo partly drawn)	-24%	?	-18%	-9%	6%
O=C(CC1C(=O)NCCN1Cc1cccc(C(F)(F)F)c1)NCCCOc1cccnc1 (stereo not drawn)	2%	?	-17%	57%	-16%
COc1ccc(C2NCCc3c2[nH]c2ccccc32)cc1COc1ccc(F)cc1 (stereo not drawn)	40µM*	?	35µM*	?	16%
CCC1CN(C(=O)N2CCC(C(=O)NCc3cccc(C)c3)CC2)c2ccccc2O1 (stereo not drawn)	-16%	-4%[59 µM]	-4%	-3%	-4%
SMILES	JMJD2A Tudor inh	G9a inh	BAZ2B inh	HP1b chromo inh	GLS inhibitor
O=C1CS/C(=N/N=C/c2ccccc2)N1Cc1ccco1	-17%	·	-11%	8%	-10%
COc1ccc(CCNC(=S)Nc2ccc(OC)cc2)cc1	-22%	13%[59 µM]	-16%	-9%	67%
COc1cc(CNC2CCCCC2OC)cc(OC)c1OC (stereo not drawn)	?	11µM*	?	?	-7%
Cc1ccc(S(=O)(=O)CCC(=O)Nc2cccc(C)c2)cc1	-1%	-10%[59 µM]	11%	39%	-10%
COCCN1C[C@@H](CO)O[C@@H](n2cnc3c(NCc4ccncc4)ncnc32)C1	·	·	·	·	-3%
COc1ccc2nc(-n3c(O)c(C4=c5ccccc5=NC4=O)[nH]c3=S)sc2c1	?	?	13µM*	?	-14%
CSCCC(NC(=O)OCc1ccccc1)C(=O)O (stereo not drawn)	-8%	-46%[59 µM]	-6%	22%	5%
COc1ccc2c(c1)c(=O)oc1c(C)c(OCc3ccc(C(=O)O)cc3)ccc12	50µM*	?	50µM*	26%	?
Cc1cc(C)cc(NC(=S)/C(=C(\[O-])c2ccc(Cl)s2)[n+]2cccc(C)c2)c1	50µM*	45µM*	40µM*	?	3%
O=C(O)CN1CCc2ccccc2C1	28µM*	?	-5%	-23%	?
CN(C)CCCN(C(=O)c1ccc(Br)s1)c1nc2cc3c(cc2s1)OCO3	-22%[11.4 µM]	?	-37%	43%	1%
CC(C)OC(=O)c1c(NC(=O)Cn2cnc([N+](=O)[O-])n2)sc2c1CCCC2	-16%	16µM*	-3%	-23%	-20%
CCOc1ccc(NC(=O)C2CCCN(S(=O)(=O)c3ccc4[nH]c(=O)ccc4c3)C2)cc1 (stereo not drawn)	50µM*!	-8%[59 µM]	-24%	6%	1%
CC1C(=O)N2CCCc3cc(NC(=O)COc4ccc(Cl)cc4)cc1c32 (stereo not drawn)	-9%	50µM*	-3%	15%	-4%
C=CCc1ccccc1OCCSc1nc2ccc([N+](=O)[O-])cc2s1	-31%	20µM*	-38%	-10%	1%
Cc1ccc(OCCN2CCCCCC2)c(C)c1	-23%	-1%[12.7 µM]	-6%	8%	27%
C=CCc1cccc(/C=N/NC(=O)CCCNc2ccc(C)cc2)c1O	?	-12%[59 µM]	32µM*	?	12%
CCCCC(=O)Nc1sc2c(c1C#N)CC(C)(C)OC2	45µM*	13%	9%	10%	?
O=C(NC(=S)NCCO)c1sc2ccccc2c1Cl	-8%	25µM*	?	38%	-8%
CC1=CCC(/C=N\Nc2nnc3c(n2)[nH]c2ccccc23)CC1 (stereo not drawn)	·	-8%[59 µM]	50µM*	·	·
COc1ccc(C)cc1Nc1n[n+](-c2ccccc2)c(-c2c(Cl)cccc2Cl)s1	50µM*	40µM*	16µM*	?	23%
Cc1cc2c(s1)c1cnn(Cc3ccc(F)c(F)c3F)c(=O)c1n2C	-1%	·	·	·	·

Screening results from PubChem BioAssay.
